Cycloheximide cs: Cycloheximide Counterscreen for Small Molecule Inhibitors of Shiga Toxin; cell reporter, cycloheximide protein synthesis inhibition counterscreen; max response, %; 300,000 compounds, 12% hits; in the data active = max response mostly above about 13%, no sharp cut-off; inactive = mostly below about 14%; also: read at 38.3 µM for the half of the compounds with a filed dose; 0% is about no effect
Sm TGR block: qHTS Assay for the Inhibitors of Schistosoma Mansoni Peroxiredoxins; purified TGR, DTNB reduction, TNB absorbance 405 nm; Schistosoma mansoni thioredoxin glutathione reductase (TGR), Q962Y6; 360,000 compounds, 3% hits; Potency, µM (doses to about 114 µM), inactives show top-dose activity change, negative = inhibition, hits mostly inhibitors; AID 485364, 2010; active = well fitted inhibition curve with a large enough effect; inconclusive = small, poorly fitted or top-dose-only effect; inactive = no such curve, though single readings can be large or run the other way; also: potency is read from the fitted curve at half-maximal effect; % is scaled to controls: 0 for no effect and ±100 for the full control effect; nearly all actives have a fitted effect of over 60% in size
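Kinetic colorimetric format: TGR-catalysed, NADPH-driven DTNB reduction monitored via TNB absorbance. Enzyme dispensed at 20 nM; compound exposure 15 min at room temperature before reaction start.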
Shiga inhibitor: A qHTS for Small Molecule Inhibitors of Shiga Toxin. Vero cells, Shiga toxin protein synthesis inhibition reporter. inhibition, % at 38.7 µM. 290,000 compounds, 9.2% hits. AID 2315, 2010; in the data active = inhibition mostly above about 28%, no sharp cut-off; inactive = mostly below about 43%; also: 0% is about no effect
FMDV inh: High Throughput Screening for Foot and Mouth Disease Virus Antivirals. FMDV antiviral cell-based qHTS. Potency, µM (doses to about 57.9 µM), inactives show at the highest dose activity change, negative = inhibition, usual class: inhibitors. 410,000 compounds, 1.2% hits; calls by dose curve; tested in HEK293T cells; also: read-out not given here; potency is read from the fitted curve at half-maximal effect; % is scaled to controls: 0 for no effect and ±100 for the full control effect; nearly all actives have a fitted effect of over 45% in size
Numbers without * were called inactive; u = inconclusive; x = no result given. Only some compounds are listed: those with a hit (about 12% of all), similar ones and a draw of the others.

SMILES | Cycloheximide cs | Sm TGR block | Shiga inhibitor | FMDV inh
O=C(Nc1nc(-c2ccc3c(c2)OCO3)cs1)C1COc2ccccc2O1 (stereo not given) | 16.4* | 8.0% | -21.0 | -23.9%
CCC(C(=O)Nc1ccc(C)c(C)c1)n1c(=O)c(C(F)(F)F)nc2ccccc21 (stereo not given) | x | 14.6% | x | -16.6%
CN1CCN(C(=O)/C=C/c2ccc(Cl)cc2)CC1 | 24.5* | 0.7% | 33.3 | 30.7%
O=C(Nc1nc2ccccc2s1)c1cccc(S(=O)(=O)N2CCc3ccccc32)c1 | 14.1* | -5.5% | 21.3 | -19.2%
Cc1cnc(SCc2ccccn2)nc1C1CCCN(C(=O)c2scc3c2CCCC3)C1 (stereo not given) | x | x | x | 15.8µM*
c1ccc2c(OCCCCN3CCCC3)cccc2c1 | -0.8 | -1.5% | 12.7 | -3.9%
COc1ccc(C(CCN(Cc2ccc(OC)c(OC)c2)C(C)=O)c2ccccc2)cc1 (stereo not given) | -5.6 | 5.4% | -14.8 | u
COc1cccc(C(=O)NC(=NCCc2c[nH]c3ccc(OC)cc23)Nc2nc(C)cc(C)n2)c1 | x | 45.7% | x | -12.6%
COc1ccc(-c2nc3c4c(ncn3n2)-c2ccccc2CC42CCCC2)cc1 | -1.9 | 0.0% | -2.5 | 31.6µM*
CC(=O)c1ccc(NC(=O)c2nc(-c3ccccc3)n(-c3ccccc3Cl)n2)cc1 | x | 4.7% | x | -22.8%
CC1CC=CC2C1C(=O)N(Cc1ccccc1)C2c1ccc2ccccc2c1Br (stereo not given) | 8.6 | x | -2.2 | x
CCc1ccccc1-n1nnc(-c2nsc(NC(=O)c3ccc(C)c(C)c3)n2)c1C | x | 5.9% | x | 11.2µM*
C/C(Cc1ccccc1)=N\NC(=O)CNC(=O)c1cccc(F)c1 | -1.4 | -24.8% | -2.5 | 34.1%
CCN1C(=O)/C(=C/N(C(C)=O)c2ccccc2)N(c2ccccc2)C1=S | -2.4 | u | -4.6 | 31.6µM*
O=C(CCc1nc(-c2ccccc2F)no1)Nc1ccc(Oc2ccccc2)cc1 | 4.7 | -7.0% | -4.8 | u
COc1cc(C=O)ccc1OCCCOc1ccccc1[N+](=O)[O-] | 47.8* | 0.8% | 64.1* | 29.5%
CCN(CC)C(=O)c1cc(-c2ccccc2OC)on1 | 37.4* | -24.0% | 53.8* | 53.6%
Cc1ccccc1-c1nc(CN2CCC(C(=O)NCc3ccc(F)cc3)CC2)c(C)o1 | x | -3.5% | x | -22.6%
Cc1cc(NC(=O)CSc2nc3c(cc2C#N)CCCC3)no1 | 38.5* | 1.4% | 48.9* | 78.3%
O=C(NCCc1nc(-c2ccc(F)cc2)no1)c1ccc(F)cc1 | x | -3.5% | x | u
O=C(Nc1cccc(C(F)(F)F)c1)C1CCCN(S(=O)(=O)c2cccc3nsnc23)C1 (stereo not given) | x | -2.0% | x | u
CCOC(=O)Cc1cc(C(=O)Nc2ccc(Br)cc2)sc1-c1ccc(C)cc1 | x | 4.0% | x | -24.6%
CCN(CC)S(=O)(=O)c1csc(C(=O)OCC(=O)c2ccccc2)c1 | 32.8* | -2.0% | 41.1* | 9.0%
CC1Cc2ccccc2N1Cc1nc2cc(Cl)ccc2c(=O)[nH]1 (stereo not given) | -3.0 | -7.3% | -6.0 | -24.8%
CCOC(=O)c1scc(-c2ccc(C)cc2)c1S(=O)(=O)Nc1ccc(OC)c(Cl)c1 | x | -15.0% | x | 23.2%
SMILES | Cycloheximide cs | Sm TGR block | Shiga inhibitor | FMDV inh
CCOc1ccc(C2/C(=C(\O)c3c(C)[nH]c(C(=O)OC)c3C)C(=O)C(=O)N2CCN(C)C)cc1 (stereo not given) | 14.4 | 1.4% | -12.2 | -4.1%
C=C(C)CNC(=S)N/N=C(\C)c1cccc(NC(C)=O)c1 | -2.5 | -20.7% | 2.7 | -27.7%
O=C(N/N=C/c1ccco1)c1cc(-c2ccc3ccccc3c2)n[nH]1 | 17.9* | -27.4% | 22.5 | -5.3%
CN1C2CCC1/C(=C/c1cccn1C)C(=O)/C2=C\c1cccn1C | -5.4 | 35.5µM* | -19.5 | u
Cc1ccc(C(=O)Nc2ccc(N3CCOCC3)cc2)cc1 | 64.6* | -7.8% | 36.2 | x
C=CCSc1nnc(C2CCCN(Cc3ccccc3O)C2)n1C (stereo not given) | x | x | x | 3.0%
CCOc1ccc(/C=C/c2nc(C#N)c(N3CCCCC3)o2)cc1 | x | 5.1% | x | -14.9%
COc1ccc(C(C)=O)cc1CC(C(=O)c1ccccc1)N(C)C (stereo not given) | 22.2* | -12.1% | 4.7 | 28.5%
COc1cc(=O)n2c(c1C(=O)N(C)Cc1nccs1)CCN(Cc1c(F)ccc(F)c1F)CC2 | x | x | x | -1.1%
COC(=O)c1ccc(COc2cccnc2[N+](=O)[O-])cc1 | 24.2* | 4.7% | 35.2* | 13.8%
Cc1ccccc1C(=O)OCc1nnc(-c2ccc(Cl)cc2)o1 | 24.8* | 5.1% | 45.3* | 3.5%
O=C(Nc1c(F)cc(F)cc1Br)c1cc(-c2ccc(O)cc2)on1 | 30.7* | -4.0% | 22.9 | 12.3%
COc1ccc2c(c1)c1ncn(Cc3ccc(F)cc3)c(=O)c1n2C | -2.5 | 0.2% | 16.9 | -11.1%
CCC(=O)Nc1ccc2c(c1)Cc1cc(NC(=O)CC)ccc1-2 | -3.3 | 0.5% | -9.4 | 9.9%
Cn1nnnc1SCCNCc1ccc(OCc2ccccc2Cl)cc1 | x | -13.9% | x | 0.0%
O=c1cc(-c2ccc(O)cc2)oc2ccccc12 | 36.9* | 4.7% | 54.7* | 68.5%
CN(C(=O)c1ccco1)c1nc(-c2ccccc2)cs1 | 38.4* | 0.0% | 35.9* | -2.0%
CCOc1ccc(NC(=O)Nc2cccnc2)cc1 | 24.9* | 8.3% | 60.0* | 38.1%
O=C(Cc1ccccc1)n1nc(-c2ccco2)nc1SCc1ccccc1 | 27.9* | -17.6% | 41.8 | 39.5%
COc1cc(C(=O)Nc2nc3ccccc3[nH]2)cc(OC)c1OC | 10.0 | -0.8% | 18.8 | 3.0%
Cc1nn2c(C)c(C(=O)NC(C)c3ccccc3)cnc2c1-c1ccc(F)cc1 (stereo not given) | x | 5.9% | x | -19.7%
Cc1oc(-c2ccc(Cl)cc2)nc1CN1CCC(C(=O)N2CCc3ccccc3C2)CC1 | 1.5 | -0.2% | 14.6 | 22.4µM*
COC(=O)c1scc(S(=O)(=O)C(C)C)c1N/N=C(\C#N)C(=O)c1ccc(Cl)cc1 | -0.2 | -3.9% | -5.3 | u
COc1ccc(OC)c(CNS(=O)(=O)c2cc(-c3onc(C)c3C)ccc2C)c1 | x | 1.0% | x | 10.9%
COCCNC(=O)C1CC(c2ccccc2[N+](=O)[O-])=NO1 (stereo not given) | -1.6 | -22.4% | -9.8 | 5.4%
SMILES | Cycloheximide cs | Sm TGR block | Shiga inhibitor | FMDV inh
COc1ccc(/C=C/C(=O)c2cc(Cl)cc(Cl)c2O)c(OC)c1 | -1.7 | -27.6% | -4.7 | 1.6%
O=C(O)Cc1ccc(C(=O)c2ccc(F)cc2)s1 | -4.0 | -9.9% | 0.9 | 10.2%
O=C1c2ccccc2-c2nc3ccccc3cc21 | 34.4* | 10.0% | 69.4* | 23.2%
CC(C)N1C(=O)S/C(=C\c2ccc(-c3ccc(Cl)c(C(=O)O)c3)o2)C1=O | 76.0* | -35.2% | 153.2* | -16.8%
Cc1ccc(C(N)=Nc2ccccc2)cc1 | 15.9* | -2.2% | 46.0 | -11.4%
COc1ccc(CC(=O)N/N=C/c2ccc(-c3ccc(F)cc3)o2)cc1OC | -1.8 | -20.4% | -2.2 | -10.6%
CCCC1=[N+](CC(C)=O)CCn2c(C)ccc21 | 4.4 | 28.2µM* | -8.3 | -5.0%
COC(=O)[C@@H]1CCCN1C(=O)c1c(OC)cc(=O)n2c1CCN(Cc1ccc(C)o1)CC2 | x | x | x | 0.4%
NC(=O)CSc1oc(-c2ccco2)nc1S(=O)(=O)c1ccc(Cl)cc1 | -4.8 | 20µM* | -4.6 | 5.3%
CCc1ccc(NC(=O)C2CCN(C(=O)N3CC(CC)Oc4ccccc43)CC2)cc1 (stereo not given) | x | -13.9% | x | u
CCOC(=O)C1=C(O)CSC1=Nc1ccccc1 | -3.3 | 0.0% | -12.1 | -18.5%
CC(=O)N(C)c1ccc(NC(=O)Nc2ccc(C)c(C)c2)cc1 | 12.1* | 24.4% | 30.7 | -3.0%

Source: PubChem (National Center for Advancing Translational Sciences (NCATS))
